Hit rate of the full screen: of about 2,500 compounds, about 1,100 (44%) were called active.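 The calls were made as follows: active = inhibition above 50% at 4 µM in the single-point screen; inactive = inhibition of 50% or less.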 The set was probably picked from earlier hits. The list shows a part of the results.
Assay: TNF-a-driven NF-kB reporter inhibitors, primary screen, selectivity assay for NOD1/NOD2 signaling inhibitor project, cell-based, HEK293T NF-kB-Luc, luminescence (AID 1852)
Conditions: TNF-a induced, 14 h, at 4 µM, active compounds read high

inhibition, inactive:
COCCn1c(SCC(=O)N2CCc3ccccc3C2)nc2cc(Cl)ccc2c1=O 13.3%, COc1cccc(/C=C/c2ccc3ccccc3n2)c1OC(C)=O -25.7%, CCS(=O)(=O)c1nnnn1-c1ccccc1S(C)(=O)=O 43.2%, COc1ccccc1CN(C)C(=O)c1cc(-c2cc(OC)c(OC)c(OC)c2)nc2ccccc12 20.3%, Cn1c(O)c(N=NC(=S)Nc2ccccc2F)c2cc(S(=O)(=O)N3CCOCC3)ccc21 12.5%, Cc1cccc(-n2c(SC(C)C(=O)O)nc3sc4c(c3c2=O)CCCC4)c1 (stereo unspecified) 45.4%, C/C(=N\NC(=O)c1cc(Cl)ccc1O)c1ccc(Br)s1 48%, CCOc1cc(/C=C2\C(=N)N3N=C(S(C)(=O)=O)SC3=NC2=O)ccc1OCCOc1cccc(OC)c1 -31.3%, O=C(O)C(Cc1ccccc1)N1C(=O)/C(=C/c2cccc3ccccc23)SC1=S (stereo unspecified) 31.7%, COc1ccc(C(=O)NC(=S)N(C)C2CCCCC2)cc1Br -14.8%, Fc1ccc(CNc2ncnc3cc(Cl)ccc23)cc1 39.9%, Cc1ccc(/C=N/Nc2ccc(C(=O)O)cc2)s1 44.7%, CC(=O)c1c(C)[nH]c(C(=O)Nc2nc(-c3ccc(-c4ccccc4)cc3)cs2)c1C -7.7%, Oc1nc(Nc2cccc(Cl)c2)sc1/C=C1\C=Nc2ccccc21 -12.4%, COc1ccc(CCNS(=O)(=O)c2ccc(Br)s2)cc1 35%, CC(=O)NC(c1ccc(Cl)cc1Cl)c1ccc2cccnc2c1O (stereo unspecified) 15.6%, O=C(CCl)Nc1c(C(=O)Nc2ccc3c(c2)OCCO3)oc2ccccc12 -69.2%

inhibition, active:
Cc1cccc2cc(/C=N/NC(=O)c3ccccc3O)c(Cl)nc12 63.3%, Cn1cccc1-c1cc(C(=O)N/N=C/c2cc(Br)ccc2O)[nH]n1 60.4%, O=[N+]([O-])c1cc(S(=O)(=O)Nc2cccc(C(F)(F)F)c2)ccc1-n1nnc2ccccc21 68.7%, CCOc1ccccc1NC(=O)CSc1nnc(Cc2cccn2C)n1-c1ccc(F)cc1 56.8%, O=C(Nc1ccccn1)C1CCN(c2ncnc3c2nc2n3CCCCC2)CC1 66.3%, Fc1ccccc1/C=N/Nc1nc(-c2ccccn2)nc2ccccc12 98.7%, Cc1ccc(-n2ncc(Br)c(Br)c2=O)cc1 105%, Cc1cccc(Sc2c(C=O)c3ccccc3n2C)c1 60.5%, N#CC(C#N)=C(Nc1ccc(F)cc1)SCc1cccc(F)c1 81.7%

Source: PubChem BioAssay AID1852 (Sanford-Burnham Center for Chemical Genomics, 2009)
